Source: PubChem BioAssay (NCI)
About 83,000 compounds went through this panel and 20% of them were active in at least one assay; those are over-represented in the sample as a whole.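 Step 1: grow cells in 96-well plates. Step 2: add test compound at a single concentration. Step 3: incubate 48 h. Step 4: record percent growth.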 Values without a mark were called inactive. Active and inactive are the calls of the source. The calls were made as follows: active = growth percent below 10; inactive = the rest.

Experiments:
Assay in all cases: NCI-60 one-dose screen, 48 h (100 = growth as untreated, 0 = no growth, -100 = all killed)
Settings in all cases: 10 µM unless noted
NCI-H23 lung = tested on: NCI-H23 lung
NCI-H226 lung = tested on: NCI-H226 lung
NCI-H322M lung = tested on: NCI-H322M lung
HOP-62 NSCLC = tested on: HOP-62 NSCLC
NCI-H460 lung = tested on: NCI-H460 lung
HOP-92 NSCLC = tested on: HOP-92 NSCLC
NCI-H522 lung = tested on: NCI-H522 lung
A549/ATCC NSCLC = tested on: A549/ATCC NSCLC
786-0 renal = tested on: 786-0 renal
COLO 205 colon = tested on: COLO 205 colon
DU-145 prostate = tested on: DU-145 prostate
K-562 leukemia = tested on: K-562 leukemia
MALME-3M melanoma = tested on: MALME-3M melanoma
MDA-MB-231 breast = tested on: MDA-MB-231 breast
RXF 393 renal = tested on: RXF 393 renal
SF-268 CNS = tested on: SF-268 CNS
SF-295 CNS = tested on: SF-295 CNS
SF-539 CNS = tested on: SF-539 CNS
UACC-257 melanoma = tested on: UACC-257 melanoma
M14 melanoma = tested on: M14 melanoma

Row | Structure (SMILES) | growth (NCI-H23 lung) | growth (NCI-H226 lung) | growth (NCI-H322M lung) | growth (HOP-62 NSCLC) | growth (NCI-H460 lung) | growth (HOP-92 NSCLC) | growth (NCI-H522 lung) | growth (A549/ATCC NSCLC) | growth (786-0 renal) | growth (COLO 205 colon) | growth (DU-145 prostate) | growth (K-562 leukemia) | growth (MALME-3M melanoma) | growth (MDA-MB-231 breast) | growth (RXF 393 renal) | growth (SF-268 CNS) | growth (SF-295 CNS) | growth (SF-539 CNS) | growth (UACC-257 melanoma) | growth (M14 melanoma)
1 | COc1cc(/C=N\NC(=O)CN2CCN(c3cc4c(cc3F)c(=O)c(C(=O)N/N=C/c3ccc(O)c(OC)c3)cn4C3CC3)CC2)ccc1O | 53.7% | 70.5% | 31.7% | 73.1% | 67% | 70.9% | 18.9% | 66.9% | 92.4% | -9.77% (active) | 66.3% | 40.5% | 62.4% | 59.5% | 86.9% | 59.4% | 90.5% | 86.9% | 41% | 80%
2 | COc1ccc(C/C(C)=C(\c2ccc(Cl)cc2)c2ccc(OCCN3CCCCCC3)cc2)cc1 | 78.8% | 86.1% | 86.8% | 97.4% | 70.4% | 71.2% | 73.5% | 87.9% | 86.3% | 65.2% | 106% | 20.7% | 104% | 99.9% | 93.1% | 88.4% | 100% | 90.8% | 94.7% | 90.2%
3 | CSc1nc2sc3c(c2c(=O)n1-c1ccc(C(C)C)cc1)CCC(=O)C3 | -1.79% (active) | 65.6% | 31.6% | 15.2% | 1.54% (active) | -18.2% (active) | -75.3% (active) | 67.9% | 18.7% | -67.7% (active) | 40.5% | 2.37% (active) | 2.52% (active) | -17.1% (active) | -2.94% (active) | 18.9% | 4.21% (active) | -22.1% (active) | 84.7% | 10.1%
4 | COc1ccc2c(c1)C(=O)/C(=C/c1cccc(OCC(=O)Nc3nc4c(s3)CCCC4)c1)O2 | -48.9% (active) | 101% | 82.5% | 99.3% | 71.3% | -74.8% (active) | -50.3% (active) | 54.6% | 63.3% | -3.43% (active) | 32.9% | -46.8% (active) | -67.6% (active) | 23.5% | -43.8% (active) | -26.9% (active) | 52.1% | -83.2% (active) | -22.4% (active) | -27.4% (active)
5 | CCOC(=O)C(C#N)C1CCCCC1 (centres undefined) | 93.6% | 83.4% | 92.1% | 90.4% | 123% | 80.7% | 96.9% | 105% | 105% | 127% | 104% | 79.3% | 95.6% | 81.3% | 99.3% | 91% | 93.5% | 122% | – | 101%
6 | O=C(/C=C\c1ccc2ccccc2n1)c1cc(Cl)ccc1O | 63.2% | 58.7% | 86.1% | 97.8% | 78.9% | 52.3% | 94.8% | 104% | 75.4% | 115% | 93.3% | 79.4% | 80.5% | 78.3% | 84.2% | 71.6% | 69.9% | 87.2% | 84.9% | 84.6%
7 | CC1CN(C(C)C)C(=S)N(c2ccccc2)C1=O (centres undefined) | 94.6% | 106% | 101% | 85.7% | 105% | 107% | 87% | 101% | 96.2% | 157% | 103% | 95.9% | 82% | 90.4% | 102% | 98.8% | 108% | 96.4% | – | 93.2%
8 | CCCCCCCCCCCCCC1=NCCN1CCO | 72% | 95% | 93.5% | 58.9% | -68.9% (active) | 24.5% | 89% | 65.1% | 68.8% | -75% (active) | 116% | 5.11% (active) | 104% | 51.3% | 59.5% | 152% | 136% | -70% (active) | – | 2.59% (active)
9 | O=S(=O)(Nc1ccc(F)c(Cl)c1)c1ccc(-c2cnc(C3CC3)o2)cc1 | 24.8% | 47.1% | 45.7% | 33.1% | 10.5% | 42% | -11.5% (active) | 21.4% | 43.2% | -6.19% (active) | 16.3% | 15.4% | 45% | 36.2% | -9.55% (active) | 52.2% | 5.73% (active) | -14.7% (active) | 48.2% | 24.8%
10 | C=C1C(=O)O[C@H]2[C@H]1CC/C(Cn1cc(Cn3ccc4ccccc43)nn1)=C\CC[C@@]1(C)O[C@@H]21 | 45.6% | 76.8% | 79.7% | 77.5% | 86.5% | -36.3% (active) | -60.6% (active) | 62% | -19.5% (active) | -71.4% (active) | 18.1% | -16.5% (active) | -54.5% (active) | -24.8% (active) | -22.9% (active) | 39.9% | 76.2% | -62.8% (active) | 41.3% | 14.4%
11 | O=C1/C(=C/c2ccc(Cl)c(Cl)c2)CN(C(=O)CCN2CCC(=NO)CC2)C/C1=C\c1ccc(Cl)c(Cl)c1 | -73.4% (active) | -40.6% (active) | -78.7% (active) | -88.2% (active) | -66% (active) | -53.2% (active) | -90.4% (active) | -34.6% (active) | -79.6% (active) | -84.6% (active) | -82.8% (active) | -27% (active) | -81.7% (active) | -90.5% (active) | -88.8% (active) | -82.6% (active) | -88.5% (active) | -93.7% (active) | -85.5% (active) | -49.7% (active)
12 | Cc1ccc(SCN2CCN(c3cccc(Cl)c3)CC2)cc1 | 94.4% | 80.9% | 88.7% | 114% | 98.4% | 89.7% | 96% | 106% | 94.8% | 115% | 116% | 118% | 87.3% | 84.3% | 108% | 100% | 97.3% | 96.2% | – | 96.9%
13 | CCc1ccc(C(c2ccc(CC)cc2)C(Cl)(Cl)CCl)cc1 | 92.8% | 101% | 110% | 99.1% | 98.8% | 55.2% | 83% | 149% | 84% | 100% | 110% | 106% | 96.6% | 88.7% | 131% | 93.7% | 105% | 96.3% | 110% | 100%
14 | O=C(Cc1ccccc1)c1ccc(Cl)cc1 | 95.4% | 99% | 108% | 100% | 109% | 104% | 93.8% | 69.3% | 94.5% | 125% | 119% | 123% | 105% | 103% | 121% | 111% | 103% | 107% | – | 101%
15 | COc1ccc(/C=C2\CN(C(=O)CCN3CCC(=NO)CC3)C/C(=C\c3ccc(OC)cc3)C2=O)cc1 | -4.73% (active) | 70% | 17.8% | 44.8% | -34.5% (active) | 89% | -29.7% (active) | 36.5% | -10.3% (active) | -23.7% (active) | 22.6% | 4.21% (active) | -40.9% (active) | -57.9% (active) | -81.2% (active) | 13.3% | 8.38% (active) | -25.5% (active) | 22.9% | 7.58% (active)
16 | COc1cccc(/C=C\C(=O)c2ccccc2)c1 | 86.7% | 76.7% | 85% | 87% | 78% | 87.6% | 81.2% | 92.4% | 74.4% | 90.1% | 53.8% | 31% | 83.4% | 88.5% | 50.2% | 60.4% | 77.5% | 87.7% | – | 85.1%
